{
  "source": "PubChem BioAssay (EPA / NIEHS)",
  "note": "“And” between values parts separate entries of the source, which are not always exact repeats. Equal values may be shown once. The source made the active and inactive calls. How the source made its calls: active means hit-call score of the fitted dose curve at least 0.9, where 1 is the maximum; inactive means score below 0.9.",
  "data": [
    {"read-out": "Interleukin 17F (IL17F), IL17F (gene 112744)", "experiment": "BSK_BT_xIL17F: BioMAP Diversity Plus: BT Assay for Interleukin 17F (IL17F) Biomarker Activity (AID 2284243)", "conditions": "primary human B cells with PBMC", "how_it_was_run": "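B cell/PBMC co-culture (human primary), 24 h compound exposure; sIL-17F by Luminex xMAP; gain-of-signal fit vs DMSO baseline.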", "values": [
      {"smiles": "Oc1c(Br)cc(Br)cc1Br", "outcome": "inactive"},
      {"smiles": "Cc1cc(C(C)(C)c2ccc(O)c(C)c2)ccc1O", "outcome": "inactive"},
      {"smiles": "O=c1oc2ccccc2c(O)c1C(CC(O)c1ccc(-c2ccc(Br)cc2)cc1)c1ccccc1", "note": "(centres undefined)", "outcome": "inactive"},
      {"smiles": "C[C@]12CC[C@@H](O)C[C@@H]1CC[C@@H]1[C@@H]2CC[C@]2(C)C(=O)CC[C@@H]12", "outcome": "inactive"},
      {"smiles": "CCC(C)(C#N)N=NC(C)(C#N)CC", "note": "(centres undefined)", "outcome": "inactive"},
      {"smiles": "CC(C)=CC1C(C(=O)OCc2cccc(Oc3ccccc3)c2)C1(C)C", "note": "(centres undefined)", "AC50": "20 µM (active)"},
      {"smiles": "CC1(C)[C@H](C(=O)O[C@H](C#N)c2cccc(Oc3ccccc3)c2)[C@@H]1/C=C(\\Cl)C(F)(F)F", "AC50": "17.1 µM (active) and 14.6 µM (active)"},
      {"smiles": "Cc1cc(Cl)ccc1N", "outcome": "inactive"},
      {"smiles": "OC(Cc1ccccc1Cl)(Cn1[nH]cnc1=S)C1(Cl)CC1", "note": "(centres undefined)", "outcome": "inactive"},
      {"smiles": "C#CCOC(=O)/C=C(C)/C=C/CC(C)CCCC(C)C", "note": "(centres undefined)", "outcome": "inactive"},
      {"smiles": "O=S(=O)(c1ccc(Cl)cc1)c1cc(Cl)c(Cl)cc1Cl", "AC50": "25.1 µM (active)"},
      {"smiles": "CC(C=O)Cc1ccc2c(c1)OCO2", "note": "(centres undefined)", "outcome": "inactive"},
      {"smiles": "Cc1ccccc1OP(=O)(Oc1ccccc1C)Oc1ccccc1C", "AC50": "27.3 µM (active)"},
      {"smiles": "CCOC(=O)CCN(SN(C)C(=O)Oc1cccc2c1OC(C)(C)C2)C(C)C", "AC50": "30 µM (active)"},
      {"smiles": "Oc1cccc(-c2ccccc2)c1", "outcome": "inactive"},
      {"smiles": "[Cl][Sn]([c]1ccccc1)([c]1ccccc1)[c]1ccccc1", "AC50": "0.302 µM (active)"},
      {"smiles": "OC(Cc1ccccc1Cl)(Cn1cncn1)C1(Cl)CC1", "note": "(centres undefined)", "outcome": "inactive"},
      {"smiles": "CCN(CC)C(=O)C(Cl)=C(C)OP(=O)(OC)OC", "outcome": "inactive"},
      {"smiles": "CC(C)(C)c1cc([N+](=O)[O-])cc(C(C)(C)C)c1O", "AC50": "13 µM (active)"},
      {"smiles": "CCCCN(CCCC)C(=S)[S-].CCCCN(CCCC)C(=S)[S-].[Ni+2]", "outcome": "inactive"},
      {"smiles": "NC(=O)CCl", "outcome": "inactive"},
      {"smiles": "Nc1c(Oc2ccccc2)cc(O)c2c1C(=O)c1ccccc1C2=O", "outcome": "inactive"},
      {"smiles": "c1ccc2sc(SNC3CCCCC3)nc2c1", "AC50": "32.1 µM (active)"}
    ]},
    {"read-out": "Actin alpha 1 (ACTA1), ACTA1 (gene 58)", "experiment": "BSK_MyoF_ACTA1: BioMAP Diversity Plus: MyoF Assay for Actin alpha 1 (ACTA1) Biomarker Activity (AID 2284244)", "conditions": "primary human lung fibroblasts", "how_it_was_run": "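ELISA read-out of a-SMA in primary human lung fibroblast cultures, 24 h post-dosing. Activity scored in the positive direction versus DMSO baseline.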", "values": [
      {"smiles": "Oc1c(Br)cc(Br)cc1Br", "outcome": "inactive"},
      {"smiles": "Cc1cc(C(C)(C)c2ccc(O)c(C)c2)ccc1O", "AC50": "19 µM (active)"},
      {"smiles": "O=c1oc2ccccc2c(O)c1C(CC(O)c1ccc(-c2ccc(Br)cc2)cc1)c1ccccc1", "note": "(centres undefined)", "AC50": "2.76 µM (active)"},
      {"smiles": "C[C@]12CC[C@@H](O)C[C@@H]1CC[C@@H]1[C@@H]2CC[C@]2(C)C(=O)CC[C@@H]12", "outcome": "inactive"},
      {"smiles": "CCC(C)(C#N)N=NC(C)(C#N)CC", "note": "(centres undefined)", "outcome": "inactive"},
      {"smiles": "CC(C)=CC1C(C(=O)OCc2cccc(Oc3ccccc3)c2)C1(C)C", "note": "(centres undefined)", "outcome": "inactive"},
      {"smiles": "CC1(C)[C@H](C(=O)O[C@H](C#N)c2cccc(Oc3ccccc3)c2)[C@@H]1/C=C(\\Cl)C(F)(F)F", "outcome": "inactive"},
      {"smiles": "Cc1cc(Cl)ccc1N", "outcome": "inactive"},
      {"smiles": "OC(Cc1ccccc1Cl)(Cn1[nH]cnc1=S)C1(Cl)CC1", "note": "(centres undefined)", "AC50": "25.3 µM (active)"},
      {"smiles": "C#CCOC(=O)/C=C(C)/C=C/CC(C)CCCC(C)C", "note": "(centres undefined)", "AC50": "16.4 µM (active)"},
      {"smiles": "O=S(=O)(c1ccc(Cl)cc1)c1cc(Cl)c(Cl)cc1Cl", "outcome": "inactive"},
      {"smiles": "CC(C=O)Cc1ccc2c(c1)OCO2", "note": "(centres undefined)", "outcome": "inactive"},
      {"smiles": "Cc1ccccc1OP(=O)(Oc1ccccc1C)Oc1ccccc1C", "AC50": "9.16 µM (active)"},
      {"smiles": "CCOC(=O)CCN(SN(C)C(=O)Oc1cccc2c1OC(C)(C)C2)C(C)C", "AC50": "29.3 µM (active)"},
      {"smiles": "Oc1cccc(-c2ccccc2)c1", "AC50": "33.6 µM (active)"},
      {"smiles": "[Cl][Sn]([c]1ccccc1)([c]1ccccc1)[c]1ccccc1", "AC50": "0.102 µM (active)"},
      {"smiles": "OC(Cc1ccccc1Cl)(Cn1cncn1)C1(Cl)CC1", "note": "(centres undefined)", "outcome": "inactive"},
      {"smiles": "CCN(CC)C(=O)C(Cl)=C(C)OP(=O)(OC)OC", "AC50": "0.0702 µM (active)"},
      {"smiles": "CC(C)(C)c1cc([N+](=O)[O-])cc(C(C)(C)C)c1O", "outcome": "inactive"},
      {"smiles": "CCCCN(CCCC)C(=S)[S-].CCCCN(CCCC)C(=S)[S-].[Ni+2]", "outcome": "inactive"},
      {"smiles": "NC(=O)CCl", "outcome": "inactive"},
      {"smiles": "Nc1c(Oc2ccccc2)cc(O)c2c1C(=O)c1ccccc1C2=O", "outcome": "inactive"},
      {"smiles": "c1ccc2sc(SNC3CCCCC3)nc2c1", "outcome": "inactive"}
    ]},
    {"read-out": "Interleukin 2 (IL2), IL2 (gene 3558)", "experiment": "BSK_BT_xIL2: BioMAP Diversity Plus: BT Assay for Interleukin 2 (IL2) Biomarker Activity (AID 2284245)", "conditions": "primary human B cells with PBMC", "how_it_was_run": "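Readout: supernatant IL-2 via Luminex xMAP after 24 h chemical dosing of a B cell/PBMC primary human co-culture. DMSO serves as negative control and baseline; increases in signal were fitted.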", "values": [
      {"smiles": "Oc1c(Br)cc(Br)cc1Br", "outcome": "inactive"},
      {"smiles": "Cc1cc(C(C)(C)c2ccc(O)c(C)c2)ccc1O", "outcome": "inactive"},
      {"smiles": "O=c1oc2ccccc2c(O)c1C(CC(O)c1ccc(-c2ccc(Br)cc2)cc1)c1ccccc1", "note": "(centres undefined)", "outcome": "inactive"},
      {"smiles": "C[C@]12CC[C@@H](O)C[C@@H]1CC[C@@H]1[C@@H]2CC[C@]2(C)C(=O)CC[C@@H]12", "outcome": "inactive"},
      {"smiles": "CCC(C)(C#N)N=NC(C)(C#N)CC", "note": "(centres undefined)", "outcome": "inactive"},
      {"smiles": "CC(C)=CC1C(C(=O)OCc2cccc(Oc3ccccc3)c2)C1(C)C", "note": "(centres undefined)", "AC50": "20 µM (active)"},
      {"smiles": "CC1(C)[C@H](C(=O)O[C@H](C#N)c2cccc(Oc3ccccc3)c2)[C@@H]1/C=C(\\Cl)C(F)(F)F", "AC50": "17.1 µM (active) and 14.2 µM (active)"},
      {"smiles": "Cc1cc(Cl)ccc1N", "outcome": "inactive"},
      {"smiles": "OC(Cc1ccccc1Cl)(Cn1[nH]cnc1=S)C1(Cl)CC1", "note": "(centres undefined)", "outcome": "inactive"},
      {"smiles": "C#CCOC(=O)/C=C(C)/C=C/CC(C)CCCC(C)C", "note": "(centres undefined)", "outcome": "inactive"},
      {"smiles": "O=S(=O)(c1ccc(Cl)cc1)c1cc(Cl)c(Cl)cc1Cl", "AC50": "20 µM (active)"},
      {"smiles": "CC(C=O)Cc1ccc2c(c1)OCO2", "note": "(centres undefined)", "outcome": "inactive"},
      {"smiles": "Cc1ccccc1OP(=O)(Oc1ccccc1C)Oc1ccccc1C", "AC50": "20 µM (active)"},
      {"smiles": "CCOC(=O)CCN(SN(C)C(=O)Oc1cccc2c1OC(C)(C)C2)C(C)C", "AC50": "36.3 µM (active)"},
      {"smiles": "Oc1cccc(-c2ccccc2)c1", "outcome": "inactive"},
      {"smiles": "[Cl][Sn]([c]1ccccc1)([c]1ccccc1)[c]1ccccc1", "AC50": "0.395 µM (active)"},
      {"smiles": "OC(Cc1ccccc1Cl)(Cn1cncn1)C1(Cl)CC1", "note": "(centres undefined)", "outcome": "inactive"},
      {"smiles": "CCN(CC)C(=O)C(Cl)=C(C)OP(=O)(OC)OC", "outcome": "inactive"},
      {"smiles": "CC(C)(C)c1cc([N+](=O)[O-])cc(C(C)(C)C)c1O", "AC50": "20 µM (active)"},
      {"smiles": "CCCCN(CCCC)C(=S)[S-].CCCCN(CCCC)C(=S)[S-].[Ni+2]", "outcome": "inactive"},
      {"smiles": "NC(=O)CCl", "AC50": "20 µM (active)"},
      {"smiles": "Nc1c(Oc2ccccc2)cc(O)c2c1C(=O)c1ccccc1C2=O", "outcome": "inactive"},
      {"smiles": "c1ccc2sc(SNC3CCCCC3)nc2c1", "AC50": "28.9 µM (active)"}
    ]}
  ]
}
